Screens deposited in PubChem BioAssay by National Center for Advancing Translational Sciences (NCATS).
VDR inhibitor: blocks the human vitamin D receptor; AID 504847; P11473; VDR-SRC2-3 peptide fluorescence polarization, 2 h; 0.93% of 400,000 active; Potency, µM, inactives show max response, negative = inhibition, hits mostly inhibitors
Target sequence (P11473 whole entry, looked up): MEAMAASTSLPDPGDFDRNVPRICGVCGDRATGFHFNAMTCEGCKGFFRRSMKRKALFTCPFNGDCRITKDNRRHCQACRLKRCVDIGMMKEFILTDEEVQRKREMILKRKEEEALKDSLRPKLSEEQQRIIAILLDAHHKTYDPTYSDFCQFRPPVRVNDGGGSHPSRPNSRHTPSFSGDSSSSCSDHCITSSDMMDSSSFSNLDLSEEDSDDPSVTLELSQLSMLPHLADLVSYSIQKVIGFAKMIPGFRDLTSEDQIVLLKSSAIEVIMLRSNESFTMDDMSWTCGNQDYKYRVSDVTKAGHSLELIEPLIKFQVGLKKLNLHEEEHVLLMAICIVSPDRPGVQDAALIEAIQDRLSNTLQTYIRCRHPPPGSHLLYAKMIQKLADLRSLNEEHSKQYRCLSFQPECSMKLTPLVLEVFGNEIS
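FP read-out; VDR + SRC2-3 coactivator peptide; 23 nl compound by pintool; 2 h RT incubation; reagents held at 4 deg C, protected from light.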
PLK1 PBD block: PLK1 (human) polo-box domain binding inhibition; Plk1 PBD binding of FITC phosphopeptide, fluorescence polarization; Potency, µM, without a hit: max response, negative = inhibition, usual class: inhibitors; 2.8% of 360,000 active; AID 720504; note: series mostly up to about 57 µM; nearly all actives have a fitted effect of over 65% in size
DT40 TDP1 CPT: DT40-hTDP1 cell growth loss with CPT | chicken DT40 Tdp1-/-;hTDP1 cells + 20 nM CPT, ATP luminescence, 48 h | Potency, µM (top dose mostly 46.2 µM), for inactives: at the highest dose activity change, negative = growth inhibition, usual class: inhibitors | 12% of 420,000 active; note: nearly all actives have a fitted effect of over 55% in size
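Chicken DT40 Tdp1-/- cells complemented with human TDP1, 400 cells/well, exposed to compounds plus 20 nM camptothecin for at least 48 h at 37 C; viability read as ATP content by CellTiter-Glo luminescence.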
GCN5L2 inh: blocks human GCN5L2 histone acetyltransferase; Q92830; GCN5L2 HAT assay, ThioGlo1 CoA-SH fluorescence; Potency, µM (doses to about 58.9 µM), without a hit: at the top dose activity change, negative = inhibition, actives largely listed as inhibitors; 0.21% of 390,000 active
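Preincubate 20nM GCN5L2 with compound 15 min, RT → add 50uM ThioGlo1 + 75uM H3(1-25) + 70uM acetyl-CoA → read fluorescence 0 and 20 min. Primary qHTS; fluorescent artifacts likely.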
TDP1 inh: blocks human tyrosyl-DNA phosphodiesterase 1; Q9NUW8; Potency, µM (top dose mostly 130 µM), inactives show top-dose activity change, negative = inhibition, actives largely listed as inhibitors; 0.28% of 350,000 active; recombinant TDP1, AlphaScreen DNA substrate cleavage; note: nearly all actives have a fitted effect of over 40% in size
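Recombinant human Tdp1 (E. coli-expressed, 1 nM final) preincubated with compounds 15 min at room temperature, then 5'-biotin/3'-phosphotyrosine-FITC DNA substrate (15 nM final) added for 5 min. AlphaScreen beads (10 ug/ml final) added 10 min; cleavage lowers signal.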
DT40 TDP1 no CPT: qHTS for Inhibitors of human tyrosyl-DNA phosphodiesterase 1 (TDP1): qHTS in cells in absence of CPT. DT40 Tdp1-/- hTDP1 cells, no CPT, ATP luminescence, 48 h. 15% of 420,000 active. Potency, µM (series often up to 46.2 µM), for inactives: at the highest dose activity change, negative = growth inhibition, most hits filed as inhibitors; note: nearly all actives have a fitted effect of over 55% in size
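Readout: luminescence from CellTiter-Glo after 30 min in the dark at RT. Cells: DT40 Tdp1-/- with stable hTDP1, 400/well. Exposure: compounds alone, ≥48 hr, 37 °C.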
Active calls of the source: *; ? = inconclusive; . = not tested or not shown; [ ] = remark or other dose. In the library only some 18% were active in any assay of this set; here they are far more common. Calls come from the whole dose curve; as a rule, active = well fitted curve in the direction sought with a large enough effect; inconclusive = small, poorly fitted or top-dose-only effect, or another doubt; inactive = no such curve, though single readings can be large; an effect the other way counts as inactive or inconclusive. % is set by controls: 0 for no effect and ±100 for the full control effect; potency is the fitted concentration of half-maximal effect.

SMILES	VDR inhibitor	PLK1 PBD block	DT40 TDP1 CPT	GCN5L2 inh	TDP1 inh	DT40 TDP1 no CPT
CC(=O)N1c2ccccc2C(=O)C1N1CCN(c2ccccc2F)CC1 (stereo not given)	11%	.	?	-3%	-3%	?
O=C(NCc1cccs1)C(=O)NCC1OCCCN1S(=O)(=O)c1cc(F)ccc1F (stereo not given)	-7%	0%	4%	-5%	0%	-22%
Cc1ccc2oc(=O)n(CCOc3ccccc3Cl)c2c1	-10%	-2%	?	-3%	1%	-29%
COC(=O)[C@]1(Cc2ccccc2)N[C@H](CN(C)S(=O)(=O)c2ccc(-c3ccccc3)cc2)[C@@H]2C(=O)N(C)C(=O)[C@@H]21	-1%	-16%	26µM*	-6%	2%	21µM*
CNc1nc(Oc2ccc3sc(C)nc3c2)c2sccc2n1	.	0%	21µM*	.	.	21µM*
Cc1ccc(Cl)cc1NC(=O)Cn1ncc2c(C)n(Cc3ccccc3F)c(C)c2c1=O	0%	.	?	?	5%	?
COc1ccc(N2CCN(Cc3nc(N)nc(Nc4ccc(C)c(Cl)c4)n3)CC2)cc1	13%	-2%	9.2µM*	-9%	14%	16µM*
O=C(C[n+]1cc(Br)cc(Br)c1)c1ccc(I)cc1	.	.	-14%	.	.	-25%
CCOc1ccccc1NC(=O)C1CCCN(c2c(CC)c(C)nc3ncnn23)C1 (stereo not given)	7%	-9%	21µM*	-6%	.	21µM*
COc1ccc(CCNC(=O)C(=O)NCc2ccc(C)cc2)cc1OC	3%	-7%	6%	-2%	0%	-2%
CC(C)C(=O)N1CCN(c2ccccc2NC(=O)c2ccc([N+](=O)[O-])o2)CC1	2%	-8%	16µM*	-4%	.	?
COc1ccc(NC(=O)CSc2ccccc2)cc1S(=O)(=O)N1CCOCC1	-5%	-15%	-2%	-4%	0%	-9%
Cc1cc(C(=O)N/N=C/c2ccncc2)c(C)o1	-2%	-10%	6%	-7%	2%	-2%
NS(=O)(=O)c1ccc(CCNC(=O)c2cc(-c3ccc(Br)cc3)nc3ccccc23)cc1	21%	2%	9.2µM*	1%	3%	8.2µM*
Cc1ccc(C(C(=O)NC2CCCC2)N(C(=O)Cc2cccs2)c2cccc(C)c2C)o1 (stereo not given)	4%	-8%	21µM*	0%	3%	16µM*
COc1ccc(SCC(CC(C)C)N2CCN(CCc3ccccc3)CCC2=O)cc1 (stereo not given)	0%	.	.	.	10%	.
CC1=C(C(=O)N(C)C)CC(CC(=O)NCc2cccc3ccccc23)C(=O)N1CCCN1CCCC1=O (stereo not given)	.	-4%	21%	.	.	16%
O=C(CCN1C(=O)/C(=C\c2ccc(F)cc2)SC1=S)Nc1ccc(O)cc1	-21%	-6%	-13%	-5%	4%	23µM*
CN(c1ccccc1)S(=O)(=O)c1cccc(NC(=O)C2CC(=O)N(Cc3ccccc3)C2)c1 (stereo not given)	-6%	-7%	16µM*	-4%	2%	21µM*
COc1ccc(C(=O)Nc2ccc(S(=O)(=O)N3CCCC3)cc2)cc1	?	-11%	-14%	-6%	-1%	-29%
COc1cc(C2NC(=O)NC(C)=C2C(=O)OC2CCCCC2)cc(Cl)c1O (stereo not given)	-19%	-2%	-23%	-6%	5%	-14%
Cc1ccc(C)n1CCN1CCN(C(=O)CC#N)CC1	-16%	-5%	-21%	-12%	-1%	?
COc1ccc(-c2nnc(C3CCN(S(=O)(=O)c4ccccc4)CC3)o2)cc1	0%	-12%	?	?	.	?
COc1ccc(C(=O)CNc2ccccc2C#N)cc1	8%	-10%	?	-10%	-5%	21µM*
O=S(=O)(c1cccs1)N1CCN(c2ccc(O)cc2)CC1	-3%	-2%	2.6µM*	-4%	3%	2.6µM*
SMILES	VDR inhibitor	PLK1 PBD block	DT40 TDP1 CPT	GCN5L2 inh	TDP1 inh	DT40 TDP1 no CPT
CC(C)C(c1nnnn1C(C)(C)C)N1CCN(c2cccc(Cl)c2)CC1 (stereo not given)	-3%	3µM*	18µM*	-6%	2%	13µM*
Cc1ccc2nc(-c3ccc(C#N)cc3)c(Cc3ccccn3)n2c1	.	-11%	?	.	.	?
Cc1ccccc1NC(=O)c1sc2nc3c(c(-c4ccco4)c2c1N)CCC3	0%	?	?	-11%	1%	?
O=C(NCc1ccccc1)C(c1ccncc1)N(C(=O)c1ccccn1)c1ccccc1 (stereo not given)	10%	-12%	-5%	4%	6%	1%
CCOC(=O)C(CC(=O)c1ccccc1)CC(=O)c1ccccc1	20%	5%	?	-2%	.	-2%
N#CCCN1CCN(C(=O)c2c(N)no[n+]2[O-])CC1	-10%	-5%	-5%	-2%	0%	-12%
CC(C)Oc1ccc(CNC(=O)c2ccc(NC(=O)N3CC(C)Sc4ccccc43)cc2)cc1 (stereo not given)	15%	.	21µM*	-9%	10%	-106%
O=C(CSc1nc2cc(S(=O)(=O)N3CCOCC3)ccc2o1)NC1CCCc2ccccc21 (stereo not given)	?	6.7µM*	?	-11%	9%	?
COc1cccc(CNc2nc3cc(-c4ccc(C(=O)N5CCN(C)CC5)cc4)sc3c(=O)n2C)c1	.	-2%	21µM*	.	.	?
CCOc1ccccc1CNC(=O)CCCn1ccc2cc(S(=O)(=O)N3CCCC3)ccc21	0%	4%	23µM*	-23%	1%	21µM*
CCC/C=C1/CCCOC(C(=O)NCC2CC2)(C(F)(F)F)C1 (stereo not given)	-4%	.	.	.	4%	.
C1=Cc2ccccc2/C1=C/c1ccc2c(c1)OCO2	.	.	-13%	.	.	-21%
COc1ccc(-c2nn(-c3ccccc3)cc2/C=N/N2C(=O)CSC2=S)cc1	27%	-6%	18µM*	-5%	10%	16µM*
O=C(CSc1ccc(-c2ccccn2)nn1)c1ccccc1	3%	-7%	?	-2%	2%	?
COc1ccc(C2=NOC(COc3ccc4c(C)cc(=O)oc4c3)C2)c(OC)c1 (stereo not given)	-21%	2%	4.1µM*	-9%	3%	5.2µM*
Cc1cc(C)c2c(N)c(C(=O)Nc3ccc([N+](=O)[O-])cc3)sc2n1	-2%	-13%	0%	-9%	.	18%
CN(C)c1ccc(C=C2c3ccccc3-c3ccccc32)cc1	.	.	?	.	.	22µM*
